EWS-Fli block: blocks EWS/Fli oncoprotein-driven transcription; A673 NR0B1-luciferase reporter, viability-normalised; inhibition, % at 12.6 µM; hit rate 0.67% among 350,000; AID 651661;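 active means mean inhibition of at least 50% after viability correction, with every replicate also passing that limit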;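 further: firefly luciferase signal divided by Alamar Blue viability fluorescence both relative to DMSO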
PAX8 reporter: inhibitors of PAX8 transcriptional activity in RMG-I cells; RMG-I TPO-luciferase reporter, SteadyGlo, 24 h; inhibition, % at 12.6 µM; hit rate 1.2% among 360,000; AID 652154;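 active means mean replicate inhibition at least 60% with every replicate also reaching 60%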;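 further: luciferase light reporting Pax8 driven TPO promoter activity; plate controls were median of neutral control wells for no effect and mitoxantrone controls for full effect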
TWEAK Fn14 block: inhibitors of TWEAK-Fn14 interaction signaling; TWEAK-stimulated Fn14 reporter cells, luciferase luminescence, 8 h; inhibition, % at 10 µM; hit rate 2% among 360,000; in the data active means inhibition above about 50%
LGR2 inh: Drosophila LGR2 receptor signaling inhibition; HEK293 LGR2, CRE-luciferase, bursicon-stimulated, 4 h; inhibition, % at 9.99 µM; hit rate 0.35% among 380,000; AID 720647;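 active means drop in luminescence signal, shown as inhibition above about 50% in the replicate tests, limit read from the data, passing the limit was not always enough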;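 further: agonist challenge used bursicon conditioned medium at about half maximal strength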
TROY NFkB inh: TROY signaling inhibition; Q293 LMP1-TROYcd NF-kB luciferase reporter, 4 h; inhibition, % at 10 µM; hit rate 0.98% among 360,000; AID 1347056;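 active means compounds whose plate-normalised and pattern-corrected inhibition of the luciferase reporter signal at the single screening dose is 50% or more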
* hit, by the source's call; . = no result given. In the library only some 2.8% were active in any assay of this set; here they are far more common.

SMILES	EWS-Fli block	PAX8 reporter	TWEAK Fn14 block	LGR2 inh	TROY NFkB inh
C(=NN1CCCCCC1)c1ccc2ccccc2n1	88*	.	104*	98*	87*
COc1ccc(CS(=O)(=O)/C(Cl)=C(/Cl)C(=O)Nc2ccc(OC)nc2)cc1	.	.	99*	.	80*
CC(C)OCCCN1CN(S(=O)(=O)c2ccccc2)c2nc3ccccc3nc21	.	.	77*	.	.
COc1ccc(S(=O)(=O)Nc2cccc3c2O[C@@H](CN(C)S(=O)(=O)c2ccc(C)cc2)[C@H](C)CN([C@H](C)CO)C3=O)cc1	-7	-34	.	-9	.
O=C(Nc1ccc2c(c1)OCO2)C1Cc2c(-c3ccc4c(c3)OCO4)ccnc2O1 (stereo unspecified)	53*	30	23	21	38
c1coc(CN(Cc2cccs2)Cc2nnnn2C2CCCCC2)c1	.	.	51*	.	10
COc1ccccc1-c1c(C)c(C)nc(N)c1C#N	.	-6	-2	.	-10
C[C@H](CO)N1C[C@H](C)[C@H](CN(C)Cc2ccc(C(F)(F)F)cc2)OCCCC[C@H](C)Oc2ccc(NC(=O)CCC(F)(F)F)cc2C1=O	4	77*	.	22	.
CCn1nc(C)c(CN2CCN(Cc3cccc(OC)c3)C(CCO)C2)c1C (stereo unspecified)	16	13	-28	2	2
CNC[C@@H]1OCCCC[C@H](C)Oc2ccc(NC(=O)Nc3ccc(C(F)(F)F)cc3)cc2C(=O)N([C@H](C)CO)C[C@@H]1C	16	34	.	15	.
O=C(CC1C[C@H](C(=O)N2CCOCC2)[C@@]2(CCC3CCCC3)c3[nH]c4ccccc4c3CCN2C1=O)NCCN1CCOCC1 (stereo partly specified)	-19	1	0	-5	7
Cc1nc(Nc2nc(CSc3ccc(Cl)cc3)cc(=O)[nH]2)nc2ccccc12	.	-7	-5	-5	-7
C[C@H]1CN([C@@H](C)CO)C(=O)Cc2cc(NC(=O)c3ccncc3)ccc2O[C@H]1CN(C)Cc1ccc(-c2ccccc2)cc1	-14	69*	.	-1	.
CC(C)NC(=O)N(C)C[C@@H]1OCCCC[C@H](C)Oc2ccc(NC(=O)Cc3ccccc3)cc2C(=O)N([C@H](C)CO)C[C@@H]1C	.	10	.	0	.
Cc1sc(NC(=S)NC(=O)CCc2ccccc2)c(C(N)=O)c1C	49	83*	-13	-5	11
CCn1c(COc2ccc(C)cc2)nnc1SCC(=O)Nc1ccc(S(N)(=O)=O)cc1	.	.	1	.	7
C[C@@H]1CN([C@H](C)CO)C(=O)c2cc(-c3cccnc3)cnc2O[C@H]1CN(C)C(=O)C1CCC1	0	.	.	11	.
COc1ccc(-c2oc3cc(O)c(OC)c(O)c3c(=O)c2OC)cc1O	36	63*	-2	-68	-16
COc1ccc(CNc2nn3c(-c4cccc(C(=O)N(C)C)c4)cnc3s2)cc1	0	7	81*	-3	50*
C[C@@H]1CCCCO[C@@H](CN(C)Cc2ccc(Cl)c(Cl)c2)[C@@H](C)CN([C@H](C)CO)C(=O)c2cc(NC(=O)CCCN(C)C)ccc2O1	-11	-9	.	2	.
COc1ccc(NC(=S)NC(=O)/C=C/c2cccs2)cc1	-8	-24	14	23	-27
CN(CC(=O)Nc1ccc(N2CCOCC2)cc1)Cc1c(O)ccc2ccccc12	0	32	34	39	50*
C[C@@H]1CN([C@H](C)CO)C(=O)c2cc(NC(=O)Nc3ccc(F)cc3)ccc2O[C@@H](C)CCCCO[C@H]1CN(C)S(=O)(=O)c1ccc(Cl)cc1	-15	76*	-21	14	14
CCC(CC)COC(=O)C1=C(C)NC(=O)NC1c1ccc(N(C)C)cc1 (stereo unspecified)	8	-10	-25	7	4
CC(C)(C)NC(=O)CSc1nc2ccc(NC(=O)CSc3nnnn3Cc3ccccc3)cc2s1	.	.	73*	.	50*
SMILES	EWS-Fli block	PAX8 reporter	TWEAK Fn14 block	LGR2 inh	TROY NFkB inh
O=C(C[C@H]1C[C@H]2c3cc(NC(=O)NC4CCCCC4)ccc3O[C@H]2[C@@H](CO)O1)NCc1cccnc1	2	5	.	-2	.
Cc1noc(C)c1S(=O)(=O)N(C)C[C@H]1OCCCC[C@H](C)Oc2ccc(NC(=O)C3CCCCC3)cc2C(=O)N([C@@H](C)CO)C[C@H]1C	6	0	.	2	.
C[C@@H]1CCCCO[C@@H](CN(C)Cc2ccc(Cl)c(Cl)c2)[C@H](C)CN([C@H](C)CO)C(=O)c2cc(NC(=O)c3ccccc3)ccc2O1	29	97*	.	1	.
COc1cccc(-c2ccc3ncnc(NCc4cccs4)c3c2)c1	18	-14	69*	11	44
C#CCN(C[C@@H]1[C@@H](OC(=O)NC2CCCC2)[C@@H](OC(=O)NC2CCCC2)Cn2c(=O)ccc(=O)n21)S(=O)(=O)c1ccc(C)cc1	68*	96*	72*	66*	33
C[C@@H]1CN([C@@H](C)CO)C(=O)c2cccc(NC(=O)Nc3ccccc3)c2O[C@H]1CN(C)S(C)(=O)=O	-2	13	.	1	.
